PubChem BioAssay
Activity calls are given as the source filed them. Unless noted, how the calls were made is not given here.

Legend:
[1] = test system: XIP peptide (Xip251-270) binding; assay: XIP fragment 251-270 binding compounds – biochemical, small-molecule microarray, fluorescence 635/667 nm, 0.1 µg/mL protein, primary screen (AID 1182); settings: fluorescent protein binding, 635 nm, higher = more signal, called active from +8 up or from −8 down
XIP peptide (Xip251-270) = assay: compounds binding XIP fragment 251-270 – biochemical, small-molecule microarray, fluorescence 635/667 nm, 0.5 µg/mL protein, primary screen (AID 1183); settings: fluorescence 635 nm, higher = more signal
[2] = blood-stage malaria parasite viability loss – strain 3D7, DAPI fluorescence, 100 nL, primary screen (AID 1184);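 further: parasites grown inside human red blood cells in medium with human serum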; settings: P. falciparum 3D7 growth, 3 d, higher = more signal
[3] = target: Homeobox protein Hox-A13 (Mus musculus) (UniProt Q62424); assay: disruptors of Hoxa13 oligonucleotide interaction – biochemical, fluorescence polarization, labeled oligonucleotide, primary screen (AID 1185); settings: Hoxa13:DNA binding, 15 min, higher = more signal, called active from +8 up or from −8 down
Sequence of Homeobox protein Hox-A13 (Mus musculus) (Q62424 whole entry, looked up): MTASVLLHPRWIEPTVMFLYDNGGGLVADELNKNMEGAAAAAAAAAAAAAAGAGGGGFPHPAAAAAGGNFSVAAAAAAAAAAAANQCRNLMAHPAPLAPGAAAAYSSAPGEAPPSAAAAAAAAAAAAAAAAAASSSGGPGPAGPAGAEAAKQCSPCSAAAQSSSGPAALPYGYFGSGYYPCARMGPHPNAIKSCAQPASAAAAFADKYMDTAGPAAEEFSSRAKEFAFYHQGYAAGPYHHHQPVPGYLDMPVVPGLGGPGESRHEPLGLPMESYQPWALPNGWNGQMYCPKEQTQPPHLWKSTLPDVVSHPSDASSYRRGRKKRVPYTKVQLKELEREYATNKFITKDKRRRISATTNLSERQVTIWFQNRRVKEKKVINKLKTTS

[4] = blockers of DNA damage checkpoint Chk1 activation – imaging, HeLa, hydroxyurea, phospho-Chk1 antibody, percent positive cells, primary screen (AID 1186); settings: hydroxyurea-induced phospho-Chk1 immunofluorescence imaging, higher = more signal
[5] = blockers of DNA damage checkpoint Chk1 activation – imaging, HeLa, hydroxyurea, phospho-Chk1 nuclear intensity, primary screen (AID 1187); settings: hydroxyurea-induced phospho-Chk1 immunofluorescence imaging, higher = more signal

Structure (SMILES)	composite z-score [1]	composite z-score (XIP peptide (Xip251-270))	z-score [2]	z-score [3]	z-score [4]	z-score [5]
CCOC(=O)C1=CC[C@@H](c2ccc(OCc3ccccc3)c(OC)c2)N(S(=O)(=O)c2ccc(C)cc2)[C@H]1c1ccc(SC)cc1	0.56 (inactive)	0.569	-2.05	1.81 (inactive)	-0.387 (inactive)	-0.768 (inactive)
CC(C)(C)N1CC=CC23O[C@@H]4C=CCCOC(=O)C4[C@H]2C(=O)N(CCO)[C@@H]3C1=O (stereo partly drawn)	-0.692 (inactive)	-0.421	-0.175	-4.92 (inactive)	0.0024 (inactive)	-0.528 (inactive)
[N-]=[N+]=NCc1ccccc1[C@H]1OC(c2ccc(OCCCO)cc2)=N[C@@]1(CCS(=O)(=O)c1ccccc1)C(=O)N1CCCCC1	0.447 (inactive)	0.757	-2.46	-3.76 (inactive)	-0.0013 (inactive)	-0.0087 (inactive)
[N-]=[N+]=NCc1ccccc1C[C@@]1(C(=O)N2CCCCC2)N=C(c2ccc(OCCCO)cc2)O[C@@H]1c1ccccc1	-0.194 (inactive)	0.434	-2.38	-4.86 (inactive)	-0.219 (inactive)	-0.234 (inactive)
C=C(/C(=C/C[C@H](OC(C)=O)c1ccccc1OCCO)c1cc(C(=O)OC)ccc1OC)C(C)C	-0.2 (inactive)	-0.239	-2.42	-4.07 (inactive)	-0.0815 (inactive)	-0.292 (inactive)
C=C(COC)/C(=C/C[C@H](OC(C)=O)c1ccc(OCCO)cc1)c1cc(C(=O)OC)ccc1OC	0.192 (inactive)	0.731	-2.95	-4.11 (inactive)	-0.285 (inactive)	0.98 (inactive)
CC[C@H]1C2=C3C(CC[C@H]4C(OCc5ccc(F)cc5C(F)(F)F)OC[C@](C)([C@@H]34)N(C(=O)OC(C)(C)C)C2)C(COC)C1COC (stereo partly drawn)	0.716 (inactive)	-0.379	0.133	-1.11 (inactive)	0.645 (inactive)	0.217 (inactive)
NC(=O)NCC#Cc1ccc2c(c1)[C@]1(C(=O)N2)[C@H](C(=O)O)[C@H]2C(=O)O[C@H](c3ccccc3)[C@H](c3ccccc3)N2[C@@H]1c1ccc(OCCO)cc1	-0.316 (inactive)	0.419	-0.46	-6.34 (inactive)	0.242 (inactive)	0.615 (inactive)
COCCOC(=O)N1C(=O)[C@@]2(c3cc(C#CC4=CCCCC4)ccc31)[C@H](c1ccc(O)cc1)N1[C@H](c3ccccc3)[C@H](c3ccccc3)OC(=O)[C@H]1[C@@H]2C(=O)N1CCN(c2ncccn2)CC1	-0.0719 (inactive)	0.306	0.145	-0.674 (inactive)	-0.231 (inactive)	-0.758 (inactive)
O=C1OCC=C[C@H]2OC34C=CCN(Cc5ccccc5)C(=O)[C@H]3N(CCCCCCO)C(=O)[C@@H]4[C@@H]12 (stereo partly drawn)	1.49 (inactive)	0.295	-1.16	-4.53 (inactive)	-0.584 (inactive)	-0.232 (inactive)
O=C1O[C@H](c2ccccc2)[C@H](c2ccccc2)N2[C@H]1[C@@H](C(=O)N1CCN(c3ncccn3)CC1)[C@]1(C(=O)Nc3ccc(C#CC4(O)CCCCCC4)cc31)[C@H]2c1ccc(OCCO)cc1	2.51 (inactive)	0.781	-2.13	0.271 (inactive)	0.354 (inactive)	0.527 (inactive)
COC(=O)[C@@]1(Cc2ccc(F)cc2)[C@H]2c3cc(C(=O)N4CCCC4)n(CCN4CNCC4=O)c3C[C@H]2CN1C(=O)c1ccccc1	0.207 (inactive)	0.632	-1.65	-5.84 (inactive)	0.191 (inactive)	0.44 (inactive)
COC(=O)[C@@]1(Cc2ccc(OC)cc2)[C@@H]2C(=CC(=O)[C@H]2CC(=O)C(=O)N(C)C)CN1C(=O)c1ccccc1	0.0312 (inactive)	0.739	-1.73	-3.95 (inactive)	-0.246 (inactive)	-0.0503 (inactive)
O=C1C2C=CC(C(O)c3ccc(Br)cc3)N(Nc3ccccc3F)C2C(=O)N1c1ccccc1 (stereo not drawn)	0.197 (inactive)	0.704	-0.133	-2.41 (inactive)	-0.863 (inactive)	-0.909 (inactive)
CN(C)C(=O)[C@@]1(Cc2ccccc2CN=[N+]=[N-])N=C(c2ccc(OCCCO)cc2)O[C@H]1c1ccccc1CN=[N+]=[N-]	0.105 (inactive)	0.707	-2.15	-2.04 (inactive)	-0.0765 (inactive)	0.127 (inactive)
NCCCCCNC(=O)[C@@H]1C[C@@H]2C(=O)NCC(=O)N2[C@@H]1c1cccc(OCCO)c1	0.318 (inactive)	0.782	-1.28	-1.43 (inactive)	0.518 (inactive)	0.503 (inactive)
CO[C@H]1O[C@H](CO)[C@@H](OC(=O)Nc2ccccc2-c2ccccc2)[C@H](OC(=O)Nc2ccc3c(c2)OCO3)[C@H]1OC(=O)Nc1ccc2c(c1)OCO2	0.886 (inactive)	0.892	-1.6	-9.89 (active)	-0.356 (inactive)	-0.272 (inactive)

Structure (SMILES)	composite z-score [1]	composite z-score (XIP peptide (Xip251-270))	z-score [2]	z-score [3]	z-score [4]	z-score [5]
CC1=C([C@H](O)CCc2ccccc2)[C@H](CO)[C@@H]2C(=O)N(C)C(=O)[C@@H]2C1	-0.0688 (inactive)	0.389	0.306	-4.05 (inactive)	-0.296 (inactive)	-0.528 (inactive)
Cc1ccc(S[C@]2(C(=O)NCC(F)(F)F)CC(=O)N(C3CCCCC3)[C@@H]2c2ccc(CO)cc2I)cc1	-0.0988 (inactive)	0.735	-0.142	-3.45 (inactive)	0.148 (inactive)	0.594 (inactive)
N#Cc1ccc(NN2C(C(O)c3ccc(F)cc3)C=CC3C(=O)N(c4ccccc4)C(=O)C32)cc1 (stereo not drawn)	0.536 (inactive)	0.634	-0.573	-0.0009 (inactive)	-0.0909 (inactive)	-0.0009 (inactive)
COc1ccc([Si](C)(C)[C@@H]2[C@@H](CC(=O)N(CCO)Cc3ccccc3)O[C@]3(C(=O)N(Cc4cccc(N5C(=O)c6cccc7cccc5c67)c4)c4ccccc43)[C@H]2C)cc1	-0.338 (inactive)	0.604	-2.52	-0.625 (inactive)	-0.512 (inactive)	0.0885 (inactive)
O=C1O[C@H](c2ccccc2)[C@H](c2ccccc2)N2[C@H]1[C@@H](C(=O)NC[C@H](O)c1ccccc1)[C@]1(C(=O)Nc3ccc(C#CCCO)cc31)[C@H]2c1ccc(OCCO)cc1	1.14 (inactive)	0.829	-0.685	-3.46 (inactive)	-0.434 (inactive)	-0.821 (inactive)
COc1cccc(/C=C/C=O)c1	0.421 (inactive)	-0.453	1.1	-0.396 (inactive)	0.36 (inactive)	0.769 (inactive)
CN(C)C(=O)[C@@]1(CCS(=O)(=O)c2ccccc2)N=C(c2ccc(OCCCO)cc2)O[C@H]1c1ccccc1	0.77 (inactive)	0.704	-1.48	-6.87 (inactive)	-0.13 (inactive)	-0.0208 (inactive)
[N-]=[N+]=NCc1ccccc1C[C@@]1(C(=O)NCc2ccccc2)N=C(c2ccc(OCCCO)cc2)O[C@@H]1c1ccccc1N=[N+]=[N-]	0.047 (inactive)	0.558	-2.37	0.321 (inactive)	-0.299 (inactive)	-0.147 (inactive)
C[N+](C)(C)CCCCCCNC(=O)[C@H]1C[C@H]2C(=O)N[C@@H](Cc3ccccc3)C(=O)N2[C@H]1c1ccc(O)cc1	0.901 (inactive)	0.5	0.0933	-3.23 (inactive)	0.141 (inactive)	0.14 (inactive)
CCCCCCCCCCC(O)C1C=CC2C(=O)N(C)C(=O)C2N1Nc1ccc([N+](=O)[O-])cc1[N+](=O)[O-] (stereo not drawn)	-0.0993 (inactive)	0.464	0.625	-3.99 (inactive)	0.496 (inactive)	-0.12 (inactive)
COCCOC(=O)N1C(=O)[C@@]2(c3cc(C#CC4=CCCCC4)ccc31)[C@H](c1ccccc1OCCO)N1[C@H](c3ccccc3)[C@H](c3ccccc3)OC(=O)[C@H]1[C@@H]2C(=O)N1CCCCCCC1	0.549 (inactive)	0.688	-2.05	4.13 (inactive)	0.234 (inactive)	0.347 (inactive)
CC(CO)N1C(=O)[C@@H]2[C@H]3C(=O)OCC=C[C@H]3OC23C=CCN(CCN2CCOCC2)C(=O)[C@@H]13 (stereo partly drawn)	-0.0198 (inactive)	0.154	0.177	-5.37 (inactive)	-0.259 (inactive)	-0.252 (inactive)
CCCC[C@@H](O)C1=C(COc2ccccc2)C[C@H]2C(=O)N(C)C(=O)[C@H]2[C@H]1CO	-0.35 (inactive)	-0.442	-0.764	-3.48 (inactive)	-1.66 (inactive)	-1.41 (inactive)
COc1cc(CO)cc(I)c1O[C@H]1C=C(C(=O)NCCO)C[C@@H](NCc2ccc(F)cc2)[C@@H]1O	-0.35 (inactive)	0.728	-3.1	-7.05 (inactive)	-0.926 (inactive)	-2.03 (inactive)
CN1C(=O)C2C=CC(C(O)c3cccc(O)c3)N(Nc3ccccc3)C2C1=O (stereo not drawn)	-0.252 (inactive)	-0.0631	0.655	-0.751 (inactive)	0.0011 (inactive)	0.118 (inactive)
COCCOC(=O)N1C(=O)[C@@]2(c3ccccc31)[C@H](C(=O)N1CCN(c3ncccn3)CC1)[C@H]1C(=O)O[C@H](c3ccccc3)[C@H](c3ccccc3)N1[C@@H]2c1ccc(O)cc1	0.43 (inactive)	0.854	-1.55	-0.883 (inactive)	0.172 (inactive)	0.371 (inactive)
